Assay outcomes from PubChem.
Only a selection was taken, and hits are over-represented in it overall.
Pf apPOL inh: Pf-apPOL DNA polymerase inhibition | inhibition, % at 10 µM | Recombinant Pf-apPOL, molecular beacon fluorescence, 1.5 h | AID 1794808 | actives 0.25% (n = 210,000)
mHTT CaM bind: disrupts binding of mutant huntingtin to calmodulin; inhibition, % at 15 µM; AlphaScreen His-mHTT/GST-CaM binding, luminescence; AID 1671202; actives 3.6% (n = 190,000); P42858;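 note: 0% = both proteins with DMSO and 100% = one protein alone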
* hit, by the source's call; x = no result given. Cut-off read from the data, not from the text of the source: active = inhibition above about 50%; inactive = the rest.

SMILES	Pf apPOL inh	mHTT CaM bind
CCOc1ccc(CN2CCc3nc(Nc4ccc5c(c4)OCCO5)ncc3C2)cc1OC	2.6	52.6*
COc1ccc2nc(NC(=O)C3CC(=O)N(c4cccc(NC(C)=O)c4)C3)sc2c1 (stereo not given)	-2.4	21.2
O=[N+]([O-])c1ccc(C2Nc3ccc(Cl)cc3C(c3ccccc3)O2)cc1 (stereo not given)	-5.0	82.0*
COc1ccccc1NC(=O)c1c(NCc2ccccn2)sc2c1CCCC2	-16.2	50.0*
Oc1ccccc1C1CC(c2ccc3c(c2)OCO3)=NC(c2cccc(F)c2)N1 (stereo not given)	-2.8	4.0
O=C(Cc1cccs1)N1CCC2(CC1)OCCN2S(=O)(=O)c1ccccc1	0.2	6.5
Cc1c(NC(=O)Cc2ccc(Cl)cc2)cccc1-c1nc2ncccc2o1	-11.0	1.0
CN(CC(=O)N1N=C(c2ccc(F)cc2)CC1c1ccc(F)cc1)C(=O)C1CCC1 (stereo not given)	-4.7	42.9
O=C(Nc1ccc(Cl)cc1)n1nccc1C=Cc1cccs1	-3.3	x
COc1ccccc1CNc1ccc2c(c1)CCC2	5.0	79.0*
COc1ccc(NC(=O)CCC2CCCN(c3cc(NC4CC4)ncn3)C2)c(OC)c1 (stereo not given)	-8.4	59.7*
COc1ccccc1NC(=O)C1=C(C)Nc2nc3ccccc3n2C1c1cccnc1 (stereo not given)	-3.1	5.0
Cn1nc(C(=O)NCc2ccc(F)cc2)c2c1CCN(C(=O)c1c(F)cccc1F)C2	-13.9	8.7
CCN1c2cc(C)ccc2-n2cccc2C12CCN(C(=O)NC(C)C)CC2	1.9	99.5*
CCN1CCN(C2CCN(C(=O)c3cc(C)cc(C)c3)CC2)C1=O	-1.8	95.5*
Cc1ccc(S(=O)(=O)N2CCSC2c2ccccc2Cl)c(C)c1 (stereo not given)	-3.7	-55.0
CCOc1cccc2c1OC(c1cc(OC)c(OC)c(OC)c1)N1N=C(c3ccco3)CC21 (stereo not given)	-20.0	47.0
Cc1ccccc1C(=O)N1CC2CC(NC(=O)c3cccs3)C1C2 (stereo not given)	-1.3	3.7
Cc1oc2c3c(ccc2c(=O)c1-c1ccccc1)OCN(Cc1ccccn1)C3	-10.1	69.1*
CC(C)CC(=O)NC(c1ccccc1)c1ccc2cccnc2c1O (stereo not given)	10.1	100.0*
Cc1ccnc(N2CCC(C(=O)NCC3CCN(Cc4ccc(Cl)cc4)CC3)CC2)n1	-4.1	3.1
COc1ccc(-c2noc(C3CCCN3C(=O)Nc3cc(C)cc(C)c3)n2)cc1 (stereo not given)	-5.0	-6.2
S=C(NCCc1ccccc1)N1CCOCC1	-10.8	x
CCOc1ccc(C(=O)Nc2c3c(nn2-c2cccc(C)c2)CSC3)cc1	-1.4	19.0
Cn1cccc1CN1CCc2nc(N3CCCCC3)nc(Oc3ccccc3)c2C1	1.8	71.0*
SMILES	Pf apPOL inh	mHTT CaM bind
Cc1nc(N)[nH]c(=O)c1Oc1ccccc1	-2.3	-1.8
COc1ccc(CN2CCn3cnnc3C2)c(Cl)c1OC	1.2	6.1
CCCC(=O)N(CCN1CCOCC1)c1nc2ccc(Br)cc2s1	-9.3	25.9
O=C(CCN1CCOCC1)Nc1ccc(S(=O)(=O)Nc2cc(Cl)cc(Cl)c2)cc1	-2.3	x
CN(CC(=O)N1N=C(c2cccs2)CC1c1ccccc1Cl)C(=O)C1CCC1 (stereo not given)	3.3	25.5
CCc1ccccc1N(CC(=O)Nc1ccccc1OC)S(C)(=O)=O	0.8	-2.4
Fc1cc(F)c(C2SCCN2C(=S)NCCc2ccccc2)c(F)c1 (stereo not given)	x	59.0*
C/C=C/CSC1=C(C#N)C(c2ccc(Cl)cc2)C(C(C)=O)=C(C)N1 (stereo not given)	-2.1	-18.5
COc1cccc(CN2CCc3c(cc(C(=O)Nc4ccccc4OC)n3C)C2)c1	3.7	87.6*
O=C(c1ccc(OCC2CCCN2C(=O)c2cccc(F)c2)cc1)N1CCOCC1 (stereo not given)	11.7	1.1
Cc1cc(NC(=O)CCCc2ccccc2)no1	-3.2	-7.2
C1CCCN(C2CCN(C3CC4CCC3C4)CC2)CC1 (stereo not given)	-6.6	81.0*
CC(=NNc1nc(-c2ccc(Cl)cc2)cs1)c1csc(-c2ccccc2)n1	-9.1	x
COC(=O)C(C)Oc1ccc2c(c1)OC(=CC=Cc1ccccc1)C2=O (stereo not given)	-7.4	2.9
CCn1c(=N)c(S(=O)(=O)c2ccc(Cl)cc2)cc2c(=O)n3cccc(C)c3nc21	-5.6	-4.0
NC(=O)C(Br)C12CC3CC(CC(Br)(C3)C1)C2 (stereo not given)	-3.9	3.0
C=CCNC(=O)c1nc(N2CCCCC2)c2c(C)c(C)n(-c3ccccc3)c2n1	-5.1	89.4*
Cc1ccc2nc(NC(=O)CSc3nnc(CNC(=O)c4ccco4)o3)sc2c1	8.2	-1.7
O=C(/C=C/c1ccccc1)Nc1ccc(NC(=O)c2ccco2)cc1	4.4	9.6
O=C(NCCCN1CCCCC1)c1ccc(N2CCNC(c3ccccc3)C2)nc1 (stereo not given)	-5.0	4.4
Oc1oc(-c2ccccc2)nc1C=Nc1nncs1	11.4	8.0
COc1cccc(N2C(=O)CC(Sc3nc4ccccc4s3)C2=O)c1 (stereo not given)	1.4	9.0
Cc1ccc(C(=O)N2CCN(c3nc(CN4CCOCC4)cs3)CC2)cc1C	2.7	9.4
